Test results: the supplement of paper PMC10811239

These molecules were tested on LEGO organoid PT (PTEN-/-; TP53-/-) (assay: bioluminescence (viable cell) signal fold change after vs before treatment, normalised to DMSO (ratio); higher = more tumour cell growth / less inhibition). Details: 10 µM; treatment time 6 days.
Experimental: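 Luc2-labelled iPSC-derived glioblastoma-like organoids (LEGOs, genotypes PT = PTEN-/-;TP53-/-, PTCC = plus CDKN2A/B-/-, PTN = plus NF1-/-) were treated with 10 uM drug for 6 days (applied every other day) at 37 C. Bioluminescence imaging was done before treatment and 2 days after the last dose. BLI signals were normalised to the DMSO control on the same day and then to the pre-treatment signal (N=3).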

Row | Compound | bioluminescence
1 | CC(C)C[C@H]1C(=O)N2CCC[C@H]2[C@]2(O)O[C@](NC(=O)[C@@H]3C[C@@H]4c5cccc6[nH]cc(c56)C[C@H]4N(C)C3)(C(C)C)C(=O)N12.CC(C)[C@@]1(NC(=O)[C@@H]2C[C@@H]3c4cccc5[nH]cc(c45)C[C@H]3N(C)C2)O[C@@]2(O)[C@@H]3CCCN3C(=O)[C@H](Cc3ccccc3)N2C1=O.CC(C)[C@H]1C(=O)N2CCC[C@H]2[C@]2(O)O[C@](NC(=O)[C@@H]3C[C@@H]4c5cccc6[nH]cc(c56)C[C@H]4N(C)C3)(C(C)C)C(=O)N12.CCC(C)[C@H]1C(=O)N2CCC[C@H]2[C@]2(O)O[C@](NC(=O)[C@@H]3C[C@@H]4c5cccc6[nH]cc(c56)C[C@H]4N(C)C3)(C(C)C)C(=O)N12.CS(=O)(=O)O [Dihydroergotoxine mesylate] | 0.998
2 | O=C(O)CCCc1ccc(N(CCCl)CCCl)cc1 [Chloroambucil] | 1.03
3 | COc1cc2c(cc1OC)[C@@H]1CC(=O)[C@@H](CC(C)C)CN1CC2.COc1cc2c(cc1OC)[C@H]1CC(=O)[C@H](CC(C)C)CN1CC2 [Tetrabenazine] | 0.657
4 | NCC1(CC(=O)O)CCCCC1 [Gabapentin] | 1.08
5 | CCN(C)C(=O)Oc1cccc([C@H](C)N(C)C)c1 [Rivastigmine] | 1.31
6 | CN[C@@H]1C[C@H]2O[C@@](C)([C@@H]1OC)n1c3ccccc3c3c4c(c5c6ccccc6n2c5c31)C(=O)NC4 [Staurosporine] | 0.0178
7 | CCC1(c2ccc(N)cc2)CCC(=O)NC1=O (configuration not stated) [Aminoglutethimide] | 0.724
8 | CCN(C)C(=O)Oc1cccc([C@H](C)N(C)C)c1.O=C(O)[C@H](O)[C@@H](O)C(=O)O [Rivastigmine tartrate] | 2.08
9 | NCC(CC(=O)O)c1ccc(Cl)cc1 (configuration not stated) [Baclofen] | 0.694
10 | Cc1n[nH]cc1-c1cc2[nH]c([C@@H]3CC4CCN3CC4)nc(=O)c2s1 [Simurosertib] | 1.6
11 | CC(C)c1cccc(C(C)C)c1O [Propofol] | 1.34
12 | CCOC(=O)c1cncn1[C@H](C)c1ccccc1 [Etomidate] | 1.09
13 | CC[C@@H](C(N)=O)N1CCCC1=O [Levetiracetam] | 0.803
14 | CN(C)C(=O)Oc1ccc[n+](C)c1.[Br-] [Mestinon] | 0.942
15 | Cc1cccc([C@H](C)c2cnc[nH]2)c1C.Cl [Dexmedetomidine HCl] | 0.872
16 | Cl.Cn1c(CCCC(=O)O)nc2cc(N(CCCl)CCCl)ccc21 [Bendamustine hydrochloride] | 0.772
17 | COc1ccc(C(CN(C)C)C2(O)CCCCC2)cc1.Cl (configuration not stated) [Venlafaxine hydrochloride] | 0.615
